The nature of assay [1]: AP1 Signaling Pathway (AID 357).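 Further: ME-180 reporter cells stimulated with EGF at its EC50 level; on the % scale 0 is the no-effect control and ±100 the full control effect.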 The method, boiled down: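 In this screen, ME-180 cells in Opti-MEM with 0.5% dialyzed FBS received EC50 EGF and compound titrations for 5 h. AP-1 reporter beta-lactamase was detected via CCF4 ratio, giving AC50 for positive and negative modulators.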
In assay [2] the target is Cytochrome P450 1A2 (Homo sapiens) (UniProt P05177). Kind of assay: p450-cyp1a2 (AID 410; calls by dose curve;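 further: -100% = full effect of reference inhibitor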). A digest of the protocol: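 Luminescent readout of luciferin formed from Luciferin-ME by human CYP1A2; data normalized against complete inhibition by 57 uM furafylline. Enzyme 20nM, substrate 100uM at Km, 100mM KPO4 buffer, 60 min reaction at room temperature.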
Cytochrome P450 1A2 (Homo sapiens), sequence (P05177 whole entry, looked up): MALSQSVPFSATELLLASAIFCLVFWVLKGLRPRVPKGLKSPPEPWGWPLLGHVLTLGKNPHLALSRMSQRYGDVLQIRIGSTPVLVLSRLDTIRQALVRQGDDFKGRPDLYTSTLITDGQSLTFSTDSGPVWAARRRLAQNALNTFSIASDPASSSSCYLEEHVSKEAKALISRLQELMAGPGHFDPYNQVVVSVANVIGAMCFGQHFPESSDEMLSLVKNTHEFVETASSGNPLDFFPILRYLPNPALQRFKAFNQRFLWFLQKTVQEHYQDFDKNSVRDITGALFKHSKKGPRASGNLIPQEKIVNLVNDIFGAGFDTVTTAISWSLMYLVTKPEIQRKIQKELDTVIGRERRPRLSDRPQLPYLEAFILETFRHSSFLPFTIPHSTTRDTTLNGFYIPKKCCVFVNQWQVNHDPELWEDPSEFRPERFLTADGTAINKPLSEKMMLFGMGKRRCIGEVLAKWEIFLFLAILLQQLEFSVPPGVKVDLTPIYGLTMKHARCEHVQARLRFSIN
Assay [3] in a line: NFAT Signaling Pathway (AID 444).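 Further: carbachol stimulus at about its EC50 of 1 µM final; on the % scale 0 is the no-effect control and ±100 the full control effect.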 As to conditions: Jurkat NFAT-bla M1, carbachol, beta-lactamase ratio, 5 h; at 17.2 µM (top of the series) unless noted. A digest of the protocol: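 Jurkat cells carrying an NFAT-driven β-lactamase reporter and co-transfected muscarinic M1 receptor were treated with compound plus carbachol (1 uM final, an EC50 level) for 5 h at 37 °C. CCF4 loading followed for 1 h at RT; 460/530 nm ratio gave %activity.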

Assay [4] in a line: Stat Signaling Pathway (AID 446).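 Further: ME-180 cervical cancer cells given 40 pM IL-6 alongside compound; SIE-controlled beta-lactamase reporter measured as 460/530 nm FRET emission ratio; on the % scale 0 is the no-effect control and ±100 the full control effect.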 A digest of the protocol:
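ME-180 SIE-bla cells; overnight plating; cpd + IL-6 40 pM, 5 h, 37 C; LiveBLAzer 2.5 h RT; 460/530 nm emission ratio. Normalized to 300 pM IL-6 and 125 nM JAK inhibitor controls.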

The target of assay [5] is Glucocorticoid receptor (Homo sapiens) (UniProt P04150). As to the kind of experiment: GR-GFP Redistribution (AID 450;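 active means compounds whose dose series gives a full or clear partial fitted curve of increased nuclear translocation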; further: potency means the concentration at half of the fitted maximal effect). The conditions noted are these: U2OS GR-GFP nuclear translocation, laser cytometry, 2 h.
Glucocorticoid receptor (Homo sapiens), sequence (P04150 whole entry, looked up): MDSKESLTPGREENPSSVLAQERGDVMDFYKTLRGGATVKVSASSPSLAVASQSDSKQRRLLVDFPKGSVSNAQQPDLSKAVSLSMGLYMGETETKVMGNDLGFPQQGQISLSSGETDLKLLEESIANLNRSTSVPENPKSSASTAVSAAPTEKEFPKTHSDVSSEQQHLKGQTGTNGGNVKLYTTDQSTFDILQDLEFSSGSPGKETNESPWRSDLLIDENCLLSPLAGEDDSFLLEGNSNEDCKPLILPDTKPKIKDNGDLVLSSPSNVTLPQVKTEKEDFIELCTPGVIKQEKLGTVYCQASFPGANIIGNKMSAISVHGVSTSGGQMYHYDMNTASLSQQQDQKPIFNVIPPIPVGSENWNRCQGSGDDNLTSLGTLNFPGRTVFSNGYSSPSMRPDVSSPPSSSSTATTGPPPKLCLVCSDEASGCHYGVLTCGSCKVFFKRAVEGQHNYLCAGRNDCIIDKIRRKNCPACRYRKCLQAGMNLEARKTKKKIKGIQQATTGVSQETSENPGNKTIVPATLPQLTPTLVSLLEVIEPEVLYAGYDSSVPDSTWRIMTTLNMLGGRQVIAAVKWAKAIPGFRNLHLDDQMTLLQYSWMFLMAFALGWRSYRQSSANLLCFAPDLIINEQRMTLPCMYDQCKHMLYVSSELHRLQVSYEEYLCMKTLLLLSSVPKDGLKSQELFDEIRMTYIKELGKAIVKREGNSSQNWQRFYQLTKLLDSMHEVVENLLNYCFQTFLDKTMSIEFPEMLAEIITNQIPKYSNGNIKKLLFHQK
Assay [6] shares this target. Kind of assay: GR-EFC Redistribution (AID 451; calls by dose curve; further: potency means the concentration at half of the fitted maximal effect). As to conditions: CHO-K1 GR-EFC translocation, beta-gal luminescence, 2 h. A digest of the protocol:
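CHO-K1 cells stably expressing nuclear-localized β-gal enzyme acceptor and GR fused C-terminally to the enzyme donor fragment; ligand-driven nuclear translocation restores β-gal by complementation. Compounds titrated up to 46 uM final, 2 h at 37 °C; luminescence read.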

Assay [7] addresses Mitogen-activated protein kinase 10 (Mus musculus) (UniProt Q61831). As to the kind of experiment: JNK3 AlphaScreen Assay (AID 530).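 Further: kinase came from lysate of stimulated human HepG2 cells; signal reports phosphorylation of biotinylated GST-cJun 1-79 at Ser73 with 10 µM ATP; on the % scale 0 is the no-effect control and ±100 the full control effect.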 The method, boiled down:
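Inhibitors reduce antibody binding to phosphorylated biotin-cJun, lowering AlphaScreen luminescence. Lysates from HepG2 cells pre-activated by IL-1beta plus TNF-alpha supplied JNK3; compounds were titrated.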
(In Alpha technology, singlet oxygen from a donor bead excites a nearby acceptor bead.)

Assay [8] deals with 3',5'-cyclic-AMP phosphodiesterase 4B (Homo sapiens) (UniProt Q07343). As to the kind of experiment: qHTS Assay for Inhibitors of PDE-IV (AID 607; active means well fitted activation curve with a large enough effect in the main read-out, with a control signal flat, not every such curve was filed as active; further: % of control where 0% means no effect). The method, boiled down:
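ACTOne HEK293 cells carry a modified cAMP-gated CNG channel and express endogenous PDE4; plated 1000 cells/well, compounds up to 22.9 uM final. Membrane-potential dye fluorescence (ex 535/em 590) was read; parental cells received 10 uM forskolin + 100 uM RO 20-1724.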
On the technique in general: Quantitative high-throughput screening tests each substance at several concentrations.

Assay [9] can be described thus: qHTS Assay for Lipid Storage Modulators (AID 1519; calls by dose curve). The conditions noted are these: Drosophila S3 cells, BODIPY lipid droplet/cell ratio, laser cytometry, cells loaded with oleic acid; for activity change, negative = inhibition: at 25.7 µM (top of the series). A digest of the protocol: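 Cells seeded at 5,000 per well were treated with compounds over a concentration series and loaded with oleic acid (400 uM, as added). Lipid droplet fluorescence (488 nm excitation, 500-530 nm channel) was read by laser-scanning cytometry and normalized to 20 uM Triacsin C.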

In assay [10] the target is Ubiquitin carboxyl-terminal hydrolase 1 (Homo sapiens) (UniProt O94782). Kind of assay: Inhibitors of USP1/UAF1: Pilot qHTS (AID 504865; active means well fitted curve in the direction sought with a large enough effect; an effect the other way counts as inactive or inconclusive;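 further: rhodamine fluorescence freed from ubiquitin-rhodamine substrate followed over time; top concentration of the series differs between compounds; on the % scale 0 is the no-effect control and ±100 the full control effect; nearly all actives have a fitted effect of over 35% in size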). A digest of the protocol:
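Enzyme-free wells gave the negative control, while test wells held 1nM USP1/UAF1 preincubated with compound for 15 min at room temperature. Ub-Rho at 150nM final started the reaction, and fluorescence at 480/540 nm was recorded kinetically.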

Assay [11] has as its target Luciferin 4-monooxygenase (Photinus pyralis) (UniProt P08659). As to the kind of experiment: Biochemical firefly luciferase enzyme assay for NPC (AID 624030; active means well fitted curve in the direction sought with a large enough effect; an effect the other way counts as inactive or inconclusive;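 further: purified P. pyralis luciferase at 10 nM with luciferin and ATP substrate; 0% = DMSO and -100% = full luciferase inhibition by PTC124 control; nearly all actives have a fitted effect of over 70% in size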). A digest of the protocol:
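Counter-screen for direct inhibition of the luciferase enzyme by approved-drug library compounds, run at 10 nM enzyme in 50 mM Tris acetate (final). Luminescence was read within 5 min of enzyme-buffer addition and normalized to PTC124 versus DMSO (0%).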

Assay [12] can be described thus: S16 Schwann cell viability assay (CellTiter-Glo assay) (AID 624031; active means well fitted curve in the direction sought with a large enough effect; an effect the other way counts as inactive or inconclusive;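 further: cellular ATP luminescence as a viability measure; plate controls were DMSO-treated cells for no effect and cell-free wells for full effect; nearly all actives have a fitted effect of over 70% in size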). The method, boiled down: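 This viability control uses native rat S16 Schwann cells grown in DMEM plus 10% FBS. After a 24 h compound treatment at 37 °C, CellTiter-Glo luminescence reports ATP content, scaled against DMSO-treated and cell-free wells.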
A general note: Cellular ATP, detected with luciferase, serves as a proxy for viable cell number.

Assay [13] in a line: qHTS profiling for inhibitors of Plasmodium falciparum proliferation (AID 504749; active means well fitted curve in the direction sought with a large enough effect; an effect the other way counts as inactive or inconclusive; further: nearly all actives have a fitted effect of over 60% in size; further: potency means the concentration at half of the fitted maximal effect;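 on activity, negative = inhibition: 0% = DMSO vehicle and full inhibition = artemisinin control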). As to conditions: P. falciparum in erythrocytes, SYBR Green DNA, 72 h, at 12.8 µM (top of the series). A digest of the protocol: (§1)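 Parasite proliferation within erythrocytes, 72 h exposure. Endpoint: SYBR Green I fluorescence after overnight lysis at room temperature. Controls: 0.29 uM artemisinin, DMSO.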

The next assay deals with C2A. Described as above. The conditions noted are these: P. falciparum in erythrocytes, SYBR Green DNA, 72 h; series mostly up to 12.8 µM. The method, boiled down:
as §1

The subject of a further assay is CP191. The description is as above. As to conditions: P. falciparum in erythrocytes, SYBR Green DNA, 72 h; series mostly up to 12.8 µM. The method, boiled down:
as §1

In another assay the test system is CP256. The description is as above. The conditions noted are these: P. falciparum in erythrocytes, SYBR Green DNA, 72 h; series mostly up to 12.8 µM. A digest of the protocol:
as §1

The next assay relates to CP262. The description is as above. The conditions noted are these: P. falciparum in erythrocytes, SYBR Green DNA, 72 h; series mostly up to 12.8 µM. The method, boiled down: as §1
For another assay, the system named is CP268. The assay is described as above. As to conditions: P. falciparum in erythrocytes, SYBR Green DNA, 72 h; series mostly up to 12.8 µM. A digest of the protocol: as §1
A further assay relates to JCK. Described as above. As to conditions: P. falciparum in erythrocytes, SYBR Green DNA, 72 h; series mostly up to 12.8 µM. A digest of the protocol:
as §1

The subject of another assay is SC27B. The description is as above. As to conditions: P. falciparum in erythrocytes, SYBR Green DNA, 72 h; series mostly up to 12.8 µM. The method, boiled down: as §1
The mark [14] stands for this setting: measured here: cell count channel max response.
Where [15] appears, read: measured here: lipid channel max response.

Inconclusive results are not listed. Activity calls are given as the source filed them. Unless noted, the call rests on the fitted dose curve; in most records, active means well fitted curve in either direction with a large enough effect (not every such curve was filed as active); inconclusive means small, poorly fitted or top-dose-only effect, or another doubt; inactive means flat fitted curve, though single readings scatter.

Ubiquitin carboxyl-terminal hydrolase 1 (Homo sapiens), sequence (O94782 whole entry, looked up): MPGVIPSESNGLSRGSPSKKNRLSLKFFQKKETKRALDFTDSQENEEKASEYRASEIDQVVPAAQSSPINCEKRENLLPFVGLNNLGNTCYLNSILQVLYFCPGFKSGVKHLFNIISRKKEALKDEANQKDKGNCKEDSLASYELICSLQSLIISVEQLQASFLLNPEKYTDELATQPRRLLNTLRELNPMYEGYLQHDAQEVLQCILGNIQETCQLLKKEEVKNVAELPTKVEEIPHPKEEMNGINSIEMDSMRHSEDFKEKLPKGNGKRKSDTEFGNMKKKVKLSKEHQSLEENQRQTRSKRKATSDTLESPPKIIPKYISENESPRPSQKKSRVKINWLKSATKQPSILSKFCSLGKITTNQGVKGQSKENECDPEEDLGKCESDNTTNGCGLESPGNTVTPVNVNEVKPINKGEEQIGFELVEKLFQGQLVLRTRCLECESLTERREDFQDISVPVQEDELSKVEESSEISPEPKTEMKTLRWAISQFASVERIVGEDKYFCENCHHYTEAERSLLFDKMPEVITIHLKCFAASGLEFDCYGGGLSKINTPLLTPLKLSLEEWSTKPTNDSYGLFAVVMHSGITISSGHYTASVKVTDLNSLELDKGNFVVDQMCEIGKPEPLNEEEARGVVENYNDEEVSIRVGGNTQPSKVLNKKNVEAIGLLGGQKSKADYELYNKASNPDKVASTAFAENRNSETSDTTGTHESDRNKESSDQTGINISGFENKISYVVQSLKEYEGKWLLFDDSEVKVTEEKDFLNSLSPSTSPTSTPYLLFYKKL
3',5'-cyclic-AMP phosphodiesterase 4B (Homo sapiens), sequence (Q07343 whole entry, looked up): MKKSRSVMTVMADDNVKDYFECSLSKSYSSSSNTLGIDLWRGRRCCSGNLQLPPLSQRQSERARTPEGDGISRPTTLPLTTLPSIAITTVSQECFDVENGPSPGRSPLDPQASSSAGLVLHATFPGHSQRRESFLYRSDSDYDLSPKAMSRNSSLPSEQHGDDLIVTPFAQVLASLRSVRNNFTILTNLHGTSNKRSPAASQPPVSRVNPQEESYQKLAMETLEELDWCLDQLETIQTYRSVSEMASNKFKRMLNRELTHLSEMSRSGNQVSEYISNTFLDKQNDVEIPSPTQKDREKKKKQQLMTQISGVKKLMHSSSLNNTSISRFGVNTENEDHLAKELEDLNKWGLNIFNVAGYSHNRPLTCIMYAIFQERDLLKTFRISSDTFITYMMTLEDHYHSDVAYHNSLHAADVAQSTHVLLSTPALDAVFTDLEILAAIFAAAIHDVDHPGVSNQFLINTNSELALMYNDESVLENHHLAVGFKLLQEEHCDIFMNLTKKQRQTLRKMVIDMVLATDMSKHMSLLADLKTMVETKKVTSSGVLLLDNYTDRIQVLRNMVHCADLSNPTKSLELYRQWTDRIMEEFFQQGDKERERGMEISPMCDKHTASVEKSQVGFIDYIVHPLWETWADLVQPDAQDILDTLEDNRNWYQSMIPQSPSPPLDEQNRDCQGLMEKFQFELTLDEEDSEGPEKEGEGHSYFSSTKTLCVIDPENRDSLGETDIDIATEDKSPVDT
Luciferin 4-monooxygenase (Photinus pyralis), sequence (P08659 whole entry, looked up): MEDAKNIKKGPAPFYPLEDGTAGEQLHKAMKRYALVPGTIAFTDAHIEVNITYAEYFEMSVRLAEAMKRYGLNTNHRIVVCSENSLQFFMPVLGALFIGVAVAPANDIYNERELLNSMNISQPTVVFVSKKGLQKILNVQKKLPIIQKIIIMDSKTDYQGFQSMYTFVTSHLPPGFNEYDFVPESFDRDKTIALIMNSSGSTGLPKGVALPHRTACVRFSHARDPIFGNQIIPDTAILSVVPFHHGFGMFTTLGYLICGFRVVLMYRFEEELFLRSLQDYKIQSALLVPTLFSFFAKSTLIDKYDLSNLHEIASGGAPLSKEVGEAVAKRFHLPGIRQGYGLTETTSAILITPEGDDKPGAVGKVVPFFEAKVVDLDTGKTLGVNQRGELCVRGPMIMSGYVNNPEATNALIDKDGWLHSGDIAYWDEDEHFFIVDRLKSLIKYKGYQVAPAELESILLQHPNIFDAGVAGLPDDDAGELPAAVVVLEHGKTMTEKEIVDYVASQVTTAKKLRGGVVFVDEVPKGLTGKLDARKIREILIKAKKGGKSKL

Turning to `CC1(C)O[C@@H]2C[C@H]3[C@H]4C[C@H](F)C5=CC(=O)CC[C@]5(C)[C@@H]4[C@H](O)C[C@]3(C)[C@]2(C(=O)CO)O1`, the compound was classed as inactive in [1], in [4], in assay [8] and in assay [12]. The Potency result (in assay [2]; in assay [7]; in [10]; in assay [11]; in the assay on C2A; with CP191) was “inactive” throughout. The Potency result in the assay with CP256, in the assay on CP262, in the assay with CP268, in the assay on JCK and in the assay with SC27B was “inactive” throughout. Further, the activity change, negative = inhibition was -4.77% (inactive) in assay [3] and -1.62% (inactive) in assay [9]. The Potency was 0.00126 µM (active) in assay [5] and 0.0188 µM (active) in [6]. For the same compound, the max response in [9] (setting [14]) was -9.46%; in assay [9] (setting [15]), -9.41%. The activity, negative = inhibition is -10.9% (inactive) in assay [13] (parasite line A) and -1.91% (inactive) in assay [13] (parasite line B).

As to `CNC[C@H](O)c1ccc(OC(=O)C(C)(C)C)c(OC(=O)C(C)(C)C)c1`, the outcome in assay [1], in [4], in assay [8] and in assay [12] was inactive. The Potency result (in assay [2]; in assay [7]; in [11]; with C2A; in the assay on CP191; in the assay with CP262) was “inactive” throughout. Also, the Potency entry with CP268, with JCK and with SC27B was “inactive” each time. Moreover, the activity change, negative = inhibition is 1.95% (inactive) in [3] and 0.431% (inactive) in [9]. Besides, the Potency was > 20.6 µM (inactive) in [5], > 20.6 µM (inactive) in assay [6] and 10 µM (active) in the assay on CP256. Besides, the figures for the max response in [9] (setting [14]) and in assay [9] (setting [15]) were 14.1% and 16.1%, respectively. Also, the activity, negative = inhibition in assay [13] (parasite line A) is -7.03% (inactive).

As to `O=c1[nH]c(=O)n([C@@H]2C[C@H](O)[C@H](CO)O2)cc1C(F)(F)F`, the compound was called inactive in assay [1] and in assay [4]. Besides, the Potency result in [2], in assay [7] and in assay [10] was “inactive” throughout. The figures for the activity change, negative = inhibition in [3] and in [9] were 1.4% (inactive) and -0.507% (inactive), respectively. The Potency in [5] and in assay [6] was > 20.6 µM (inactive) each time. For the same compound, the max response was -7.04% in [9] (setting [14]) and -7.97% in [9] (setting [15]).

`CN[C@@H]1[C@H](O[C@H]2[C@@H](O[C@@H]3[C@@H](O)[C@@H](O)[C@@H](N=C(N)N)[C@@H](O)[C@@H]3N=C(N)N)O[C@@H](C)[C@]2(O)CO)O[C@H](CO)[C@@H](O)[C@@H]1O`: the outcome in assay [1], in [4] and in assay [8] was inactive. Besides, the Potency result in [2], in [7] and in assay [10] was “inactive” throughout. Further, the activity change, negative = inhibition in [3] is 1.68% (inactive); in assay [9], -1.28% (inactive). Also, the Potency in assay [5] and in [6] was > 20.6 µM (inactive) throughout. Besides, the values for the max response in assay [9] (setting [14]) and in assay [9] (setting [15]) were -9.77% and -12.5%, respectively.

As to `CC(=O)N[C@H]1[C@@H](O[C@@H](C)C(=O)O)[C@H](O)[C@H](CO)O[C@@H]1O`, the outcome in assay [1] and in assay [4] was inactive. The Potency result in assay [2], in assay [7] and in [10] was “inactive” in each case. Also, the activity change, negative = inhibition in assay [3] is 4.75% (inactive); in assay [9], -1.67% (inactive). Besides, the Potency in [5] and in assay [6] was > 20.6 µM (inactive) throughout. The max response in assay [9] (setting [14]) is 7.96%; in [9] (setting [15]), 4.82%.

Turning to `CC(C)(CS)C(=O)N1CCC[C@H]1C(=O)O`, the outcome in assay [1] and in assay [4] was inactive. Besides, the Potency entry in assay [2], in assay [7] and in assay [10] was “inactive” in each case. Also, the figures for the activity change, negative = inhibition in assay [3] and in [9] were -3.44% (inactive) and 1% (inactive), respectively. Also, the Potency in assay [5] and in [6] was > 20.6 µM (inactive) each time. Besides, the max response in assay [9] (setting [14]) is 2.97%; in [9] (setting [15]), 4.64%.

On to `Cc1c(O)c(=O)n(-c2ccccc2)n1C`, for which the result in [1], in [4] and in assay [8] was inactive. Moreover, the Potency entry in [2], in assay [7] and in assay [10] was “inactive” each time. Further, the activity change, negative = inhibition in [3] was -1.71% (inactive); in assay [9] it was -0.744% (inactive). Moreover, the Potency in assay [5] and in assay [6] was > 20.6 µM (inactive) in each case. In addition, the max response in assay [9] (setting [14]) was 20.7%; in assay [9] (setting [15]), 19.1%.

Values taken from PubChem BioAssay (NCATS).
